Reference: PubChem BioAssay (Tox21)
A number with no mark means an inactive call. Inconclusive results are not listed. A call without a number means that no potency is given here. The source made the active and inactive calls. Unless noted, the call rests on the fitted dose curve; in most records, active means well fitted curve in the direction sought with a large enough effect in the repeat runs; inconclusive means weak or mixed curves; inactive means no such curve, though single readings can be large; an effect the other way counts as inactive or inconclusive.

Assays:
[1] = qHTS assay to identify small molecule antagonists of the estrogen related receptor (ERR) signaling pathway from Tox21 library - cell viability counter screen (AID 1224834); further: nearly all actives have a fitted effect of over 30% in size
How it was run: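 Seeded ERR cells were rested 6 h at 37 C/5% CO2 before compounds, positive and negative controls or DMSO were added. Incubation continued for 17.5 h, and viability was then quantified by CellTiter-Fluor fluorescence.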

[2] = target: Luciferin 4-monooxygenase (Photinus pyralis) (UniProt P08659); experiment: qHTS assay to identify small molecule inhibitors of firefly luciferase (AID 1224835); further: nearly all actives have a fitted effect of over 25% in size; further: potency means the concentration at half of the fitted maximal effect
Luciferin 4-monooxygenase (Photinus pyralis), sequence (P08659 whole entry, looked up): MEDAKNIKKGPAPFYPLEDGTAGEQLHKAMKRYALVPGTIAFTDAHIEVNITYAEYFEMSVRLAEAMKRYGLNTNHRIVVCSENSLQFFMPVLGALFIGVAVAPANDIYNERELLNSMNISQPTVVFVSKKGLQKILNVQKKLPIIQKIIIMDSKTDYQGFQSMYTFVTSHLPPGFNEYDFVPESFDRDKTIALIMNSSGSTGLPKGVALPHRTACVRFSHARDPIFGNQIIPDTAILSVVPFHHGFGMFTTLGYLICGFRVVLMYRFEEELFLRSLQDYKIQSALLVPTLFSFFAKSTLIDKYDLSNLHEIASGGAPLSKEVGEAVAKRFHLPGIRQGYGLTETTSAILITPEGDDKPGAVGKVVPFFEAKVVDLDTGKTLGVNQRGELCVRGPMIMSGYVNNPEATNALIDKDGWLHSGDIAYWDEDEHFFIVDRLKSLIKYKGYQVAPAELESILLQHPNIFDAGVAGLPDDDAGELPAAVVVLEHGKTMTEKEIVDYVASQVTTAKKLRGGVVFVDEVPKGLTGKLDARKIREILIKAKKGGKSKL
How it was run: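 Inhibition of purified Photinus luciferase is measured by luminescence. Substrate levels (D-luciferin, ATP) sit at their KM values. Each compound is tested in a concentration series.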

[3] = qHTS assay to identify small molecule agonists of the constitutive androstane receptor (CAR) signaling pathway - cell viability counter screen (AID 1224836); further: nearly all actives have a fitted effect of over 45% in size
How it was run: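 Fluorescence from CellTiter-Fluor indicates live cells after 23 h exposure. The human hepatoma line expresses hCAR and a CYP2B6-2.2kb reporter. Incubation medium contains 0.75 uM PK11195 (final).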

[4] = qHTS assay to identify small molecule antagonists of the constitutive androstane receptor (CAR) signaling pathway - cell viability counter screen (AID 1224837); further: nearly all actives have a fitted effect of over 45% in size
How it was run: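 To flag cytotoxic false antagonists, HepG2 hCAR/CYP2B6-2.2kb cells were treated 23 hr with 15-concentration compound series and 50 nM CITCO at 37 C/5% CO2; CellTiter-Fluor fluorescence was the measured end point.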

[5] = target: Nuclear receptor subfamily 1 group I member 3 (Homo sapiens) (UniProt Q14994); experiment: qHTS assay to identify small molecule agonists of the constitutive androstane receptor (CAR) signaling pathway (AID 1224839);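 further: HepG2 cells stably carrying human CAR and a CYP2B6 luciferase reporter; nearly all actives have a fitted effect of over 15% in size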
Nuclear receptor subfamily 1 group I member 3 (Homo sapiens), sequence (Q14994 whole entry, looked up): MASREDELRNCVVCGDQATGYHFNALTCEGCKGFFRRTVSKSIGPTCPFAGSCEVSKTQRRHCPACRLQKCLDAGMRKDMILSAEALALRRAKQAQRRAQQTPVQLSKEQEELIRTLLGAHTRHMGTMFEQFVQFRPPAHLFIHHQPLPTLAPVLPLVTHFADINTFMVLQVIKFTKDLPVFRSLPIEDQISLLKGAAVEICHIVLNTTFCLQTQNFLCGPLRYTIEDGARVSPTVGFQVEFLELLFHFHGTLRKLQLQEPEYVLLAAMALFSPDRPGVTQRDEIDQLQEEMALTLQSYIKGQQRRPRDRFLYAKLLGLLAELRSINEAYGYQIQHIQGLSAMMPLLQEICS
How it was run: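 Stable hCAR/CYP2B6-2.2kb HepG2 line in DMEM with 10% FBS; compounds (15 concentrations) and 0.75 uM PK11195 final, 24 h at 37 C/5% CO2, then ONE-Glo luminescence after 30 min.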

[6] = qHTS assay to identify small molecule antagonists of the estrogen related receptor signaling pathway with the pleiotropic PPARgamma coactivator (PGC) from Tox21 10K library - cell viability counter screen (AID 1224840; active means well fitted cell-killing curve with a large enough effect in the repeat runs, not every such curve was filed as active; further: nearly all actives have a fitted effect of over 40% in size)
How it was run: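 Seeded PGC/ERR cells (2,000/well, 6 h, 37 C/5% CO2) get compound by pin tool; 17.5 h incubation at 37 C; CellTiter-Fluor added, 30 min, fluorescence measured.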

[7] = qHTS assay to identify small molecule antagonists of the estrogen related receptor signaling pathway with the pleiotropic PPARgamma coactivator (PGC) from Tox21 10K library (AID 1224841; call rule not given here; further: actives are mostly falling curves and most rising ones were filed inactive; nearly all actives have a fitted effect of over 50% in size)
How it was run: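 Test chemicals dissolved in DMSO were applied to pre-incubated (6 h) PGC/ERR cells at 2,000 cells/well for an 18 h, 37 C treatment; reporter luminescence was then read using One-Glo.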

[8] = qHTS assay to identify small molecule agonists of the estrogen related receptor signaling pathway with the pleiotropic PPARgamma coactivator (PGC) from Tox21 10K library (AID 1224842); further: nearly all actives have a fitted effect of over 15% in size
How it was run: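 Luminescence from One-Glo (30 min, room temperature) measured after PGC/ERR cells had 18 h at 37 C with pinned compound (23 nL in DMSO). Cells had been seeded at 2,000 per well and pre-incubated 6 h.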

[9] = target: Thyrotropin receptor (Homo sapiens) (UniProt P16473); experiment: qHTS assay to identify small molecule agonists of the thyroid stimulating hormone receptor (TSHR) signaling pathway (AID 1224843; calls by dose curve; further: nearly all actives have a fitted effect of over 45% in size)
Thyrotropin receptor (Homo sapiens), sequence (P16473 whole entry, looked up): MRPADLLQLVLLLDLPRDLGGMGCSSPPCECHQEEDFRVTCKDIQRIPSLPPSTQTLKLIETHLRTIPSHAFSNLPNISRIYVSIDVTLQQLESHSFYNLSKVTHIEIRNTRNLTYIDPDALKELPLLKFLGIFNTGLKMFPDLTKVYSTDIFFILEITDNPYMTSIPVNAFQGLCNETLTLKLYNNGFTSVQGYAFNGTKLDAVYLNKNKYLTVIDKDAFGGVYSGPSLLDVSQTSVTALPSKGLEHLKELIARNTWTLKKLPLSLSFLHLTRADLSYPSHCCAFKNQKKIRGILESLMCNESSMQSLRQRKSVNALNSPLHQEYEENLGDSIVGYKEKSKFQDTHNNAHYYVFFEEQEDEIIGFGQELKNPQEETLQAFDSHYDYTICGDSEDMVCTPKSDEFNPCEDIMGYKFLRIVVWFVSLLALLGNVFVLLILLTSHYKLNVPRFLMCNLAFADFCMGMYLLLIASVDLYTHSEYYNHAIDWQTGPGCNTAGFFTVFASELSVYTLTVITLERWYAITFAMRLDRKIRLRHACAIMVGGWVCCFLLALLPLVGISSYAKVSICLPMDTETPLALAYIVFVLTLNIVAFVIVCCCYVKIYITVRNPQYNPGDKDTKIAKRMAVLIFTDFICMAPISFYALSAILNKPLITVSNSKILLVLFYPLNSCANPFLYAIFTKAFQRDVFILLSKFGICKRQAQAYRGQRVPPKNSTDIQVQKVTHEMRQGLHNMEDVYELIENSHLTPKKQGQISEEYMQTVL
How it was run: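 A cell-based cAMP HTRF format was run in TSHR-transfected HEK293 cells, 800 per well. Treatment: 30 min, room temperature. Detection: 1 h with labelled cAMP and anti-cAMP cryptate. Concentration-response over 15 points, three replicates.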

[10] = qHTS assay to identify small molecule agonists of the hypoxia (HIF-1) signaling pathway - cell viability counter screen (AID 1224844; calls by dose curve; further: nearly all actives have a fitted effect of over 50% in size)
How it was run: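 HRE-bla ME-180; 0.5% dFBS; cpd 17 h, 37C, 5% CO2; CellTiter-Glo lum., 30 min RT, post-FRET read, same wells.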

[11] = qHTS assay to identify small molecule agonists of H2AX (AID 1224845; active means well fitted activation curve with a large enough effect in the signal ratio in the repeat runs, not every such curve was filed as active; the % refers to the signal ratio)
How it was run: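 Phospho-H2AX Ser139 measured by HTRF (ex 320 nm; em 665 and 620 nm) after 24 hr antibody incubation. Compounds, 15 concentrations, 0.76% DMSO, were applied to CHO-K1 cells for 3hr at 37C before lysis.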

[12] = qHTS assay to identify small molecule agonists of H2AX - cell viability counter screen (AID 1224847; calls by dose curve; further: top concentration of the series differs between compounds; nearly all actives have a fitted effect of over 30% in size)
How it was run: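 Viability of CHO-K1 (wild type) cells after 3 hr compound exposure was measured by CellTiter-Glo luminescence.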

[13] = qHTS assay to identify small molecule agonists of the estrogen related receptor (ERR) signaling pathway from Tox21 library (AID 1224849; calls by dose curve; further: nearly all actives have a fitted effect of over 15% in size); details: ERR reporter cell line, ONE-Glo luciferase, 18 h; at 92.4 µM (top of the series) unless noted
How it was run: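 Tox21 compounds tested for ERR agonism in an NTP reporter cell line: 18 h treatment at 37 C, then ONE-Glo luminescence.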

[14] = qHTS RealTime-Glo MT Cell Viability Assay in HepG2 cells - 24 hour (AID 1224867); further: nearly all actives have a fitted effect of over 50% in size; further: potency means the concentration at half of the fitted maximal effect
How it was run: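 Real-time, nonlytic viability: 600 HepG2 cells/well mixed with NanoLuc enzyme plus prosubstrate; 5 h settle, compound (DMSO) added by pintool; luminescence monitored over 40 h at 37 C.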

[15] = A CellTox Green Cytotoxicity Assay to monitor cytotoxicity in HEK293 cells - 0 hour (AID 1224869); further: nearly all actives have a fitted effect of over 50% in size
How it was run: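 Tox21 screen in HEK293: membrane-impermeant cyanine dye fluoresces on binding dead-cell DNA; compound pinned 5 h post-seeding, plates held at 37 C, signal read repeatedly through 40 h.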

[16] = qHTS RealTime-Glo MT Cell Viability Assay in HepG2 cells - 40 hour (AID 1224870); further: nearly all actives have a fitted effect of over 50% in size; further: potency means the concentration at half of the fitted maximal effect
How it was run: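 Real-time viability: cells seeded at 600 per well together with NanoLuc and cell-permeant prosubstrate, compounds added after 5 h incubation. Luminescence tracked at 0, 8, 16, 24, 32 and 40 h of exposure.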

[17] = qHTS assay to identify small molecule agonists of the hypoxia (HIF-1) signaling pathway (AID 1224846; active means well fitted activation curve with a large enough effect in the signal ratio in the repeat runs, not every such curve was filed as active; the % refers to the signal ratio)
How it was run: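 Reporter induction in HRE-bla ME-180 cells is taken as agonism: cells sit 5 hrs after plating, receive compounds or DMSO only, incubate 17 hrs at 37C under 5% CO2, and are loaded with CCF4-AM for beta-lactamase FRET measurement.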

[18] = qHTS RealTime-Glo MT Cell Viability Assay in HEK293 cells - 32 hour (AID 1224868)
How it was run: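 Cells + reagent dispensed (600 cells/well, HEK293) → 5 h at 37 C/5% CO2 → 23 nL compound in DMSO pinned → 40 h at 37 C → luminescence read at 0, 8, 16, 24, 32, 40 h.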

For `CCCCCCCCSCCO`, the Potency [1] was “inactive”, the Potency [2] was 71 µM (active) and the Potency [3] was “inactive”. For the same compound, the Potency [4] was “inactive”, the Potency [5] was “inactive” and the Potency [6] was “inactive”. For the same compound, the Potency [7] was “inactive”, the Potency [8] was “inactive” and the Potency [9] was “inactive”. For the same compound, the Potency [10] was “inactive”, the Potency [11] was “inactive” and the Potency [12] was “inactive”. The activity change, positive = activation [13] was -3.95%, the Potency [14] was “inactive” and the Potency [15] was “inactive”. For the same compound, the Potency [16] was “inactive”.

In the case of `CCCC(=O)O[C@]1(C(=O)COC(=O)CC)CC[C@H]2[C@@H]3CCC4=CC(=O)CC[C@]4(C)[C@H]3[C@@H](O)C[C@@]21C`, the viability change, negative = cytotoxic [1] is reported as 2.61% [at 19 µM], the activity change, negative = inhibition [2] is reported as 4.64% [at 23.6 µM] and the viability change, negative = cytotoxic [3] is reported as 10.6% [at 19 µM]. The activity change, negative = cytotoxicity [4] was 6.46% [at 19 µM], the activation [5] was -0.514% [at 19 µM] and the viability change, negative = cytotoxic [6] was -4.48% [at 19 µM]. It also gave an activation [9] of -3.04% [at 19 µM], an activity change, negative = cytotoxicity [10] of -1.64% [at 15.8 µM] and an activation (H2AX phosphorylation) [11] of -1.56% [at 31.6 µM]. It also gave an activation [17] of -2.77% [at 15.8 µM], an activity change, negative = cytotoxicity [12] of 1.02% [at 31.6 µM] and an activity change, negative = cytotoxicity [14] of 1.66% [at 15.8 µM]. It also gave an activity change, negative = cytotoxic [18] of -2.43% [at 15.8 µM], a cytotoxicity [15] of -7.53% [at 15.8 µM] and an activity change, negative = cytotoxic [16] of -0.605% [at 15.8 µM].

In the case of `CC1=CC(=O)CC(C)(C)C1(O)/C=C/C(C)=C\C(=O)O` (stereo not drawn), the Potency [1] is reported as “inactive”, the Potency [2] is reported as “inactive” and the Potency [3] is reported as “inactive”. The Potency [4] was “inactive”, the Potency [5] was “inactive” and the Potency [6] was “inactive”. For the same compound, the Potency [7] was “inactive”, the Potency [8] was “inactive” and the Potency [9] was “inactive”. For the same compound, the Potency [10] was “inactive”, the Potency [11] was “inactive” and the outcome [17] was “inactive”. For the same compound, the Potency [12] was “inactive”, the activity change, positive = activation [13] was 4.36% and the Potency [14] was “inactive”. For the same compound, the Potency [18] was “inactive”, the Potency [15] was “inactive” and the Potency [16] was “inactive”.

In the case of `O=C(CCCCCCCCC#CI)Oc1ccccc1`, the Potency [1] is reported as “inactive”, the Potency [2] is reported as “inactive” and the Potency [3] is reported as “inactive”. For the same compound, the Potency [4] was “inactive”, the Potency [5] was “inactive” and the Potency [6] was “inactive”. The Potency [9] was “inactive”, the Potency [10] was “inactive” and the Potency [11] was “inactive”. For the same compound, the outcome [17] was “inactive”, the Potency [12] was “inactive” and the Potency [14] was 6.01 µM (active). For the same compound, the Potency [15] was “inactive” and the Potency [16] was 2.39 µM (active).
